Screening results from PubChem BioAssay.
GIRK2 act: GIRK2 channel activators by thallium flux. P48051. 34,000 tested, under 10 active. activation (% efficacy), % for hits at 75 µM. HEK293 GIRK2/NPY4 cells, thallium flux fluorescence;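 active means primary screen hit, no activity in plain HEK293 cells, and in GIRK2-only cells above 5% efficacy rising with concentration; inactive means the rest, including fluorescent compounds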;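 further: efficacy is normalized control-subtracted fluorescence 15 s after thallium addition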
AMPAR-TARP mod: GluA2-stargazin AMPA receptor complex modulation | O88602+P19491 | HEK293 GluA2+stargazin, membrane potential dye (FDSS), glutamate EC50; hits were called plate by plate, in both directions | calls only at 30 µM | 40,000 compounds, 3.5% hits;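 active means any of four per-well response measures lying three or more SD from its plate-wide compound average, in either direction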
Target sequence (O88602 whole entry, looked up): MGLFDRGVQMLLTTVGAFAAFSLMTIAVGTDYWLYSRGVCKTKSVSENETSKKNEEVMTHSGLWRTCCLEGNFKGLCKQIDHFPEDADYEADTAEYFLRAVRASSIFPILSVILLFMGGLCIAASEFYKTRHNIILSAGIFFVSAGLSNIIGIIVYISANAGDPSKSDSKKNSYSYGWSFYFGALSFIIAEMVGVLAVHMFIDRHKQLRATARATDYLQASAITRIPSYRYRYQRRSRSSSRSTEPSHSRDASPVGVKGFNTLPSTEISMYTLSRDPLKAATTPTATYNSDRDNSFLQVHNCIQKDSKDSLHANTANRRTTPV
Target sequence (P19491 whole entry, looked up): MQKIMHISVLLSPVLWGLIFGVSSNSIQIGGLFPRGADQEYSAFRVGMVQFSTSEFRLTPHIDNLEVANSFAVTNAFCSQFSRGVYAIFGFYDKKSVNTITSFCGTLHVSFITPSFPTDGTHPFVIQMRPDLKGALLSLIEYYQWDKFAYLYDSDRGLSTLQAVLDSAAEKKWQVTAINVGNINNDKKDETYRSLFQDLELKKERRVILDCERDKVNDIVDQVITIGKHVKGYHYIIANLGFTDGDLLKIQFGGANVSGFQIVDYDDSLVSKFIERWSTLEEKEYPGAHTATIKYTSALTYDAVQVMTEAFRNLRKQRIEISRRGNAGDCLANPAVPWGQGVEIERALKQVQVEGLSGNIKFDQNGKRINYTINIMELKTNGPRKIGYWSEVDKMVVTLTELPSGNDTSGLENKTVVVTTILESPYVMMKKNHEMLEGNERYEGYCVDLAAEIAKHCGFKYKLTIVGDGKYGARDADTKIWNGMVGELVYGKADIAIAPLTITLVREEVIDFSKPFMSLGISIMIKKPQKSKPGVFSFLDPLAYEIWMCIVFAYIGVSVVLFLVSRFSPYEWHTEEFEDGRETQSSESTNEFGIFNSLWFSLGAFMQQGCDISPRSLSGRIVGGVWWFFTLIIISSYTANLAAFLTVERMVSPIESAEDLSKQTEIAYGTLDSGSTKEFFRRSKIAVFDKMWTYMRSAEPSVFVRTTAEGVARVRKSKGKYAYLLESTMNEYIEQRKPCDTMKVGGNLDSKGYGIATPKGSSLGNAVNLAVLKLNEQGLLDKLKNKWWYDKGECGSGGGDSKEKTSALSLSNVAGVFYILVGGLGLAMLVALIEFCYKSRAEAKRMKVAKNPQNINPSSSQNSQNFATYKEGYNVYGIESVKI
Calls only; . = inactive; / = no result shown; + = active, no number. The sample as a whole holds a higher share of hits than the screen did.

SMILES | GIRK2 act | AMPAR-TARP mod
COc1ccc(N=Cc2c(NCCO)nc3c(C)cccn3c2=O)cc1 | . | +
Cc1ccsc1C(O)CNC(=O)C1c2ccccc2Oc2ccccc21 (configuration not stated) | . | +
Cc1cc(C)n(CC(=O)Nc2ccc(C(C)C)cc2)c(=O)c1S(=O)(=O)c1ccccc1 | . | .
COc1cc([N+](=O)[O-])ccc1NC(=O)c1ccc(=O)n(Cc2cccc([N+](=O)[O-])c2)c1 | . | +
COc1ccc(C2NC(=O)N(C)C(C)=C2C(=O)OCCOc2ccccc2)cc1 (configuration not stated) | / | .
O=S(=O)(NCC#CCN1CCCCC1)c1ccc2ccccc2c1 | / | +
COc1ccc(-c2csc(NC(=O)c3ccc(S(=O)(=O)C(C)C)cc3)n2)cc1OC | / | .
Cc1nc(C)c(C(=O)N2CCN(c3ccc4nnc(-c5ccco5)n4n3)CC2)s1 | . | .
Cc1cc([N+](=O)[O-])ccc1NC(=O)c1ccc(=O)n(Cc2ccc(F)cc2)c1 | . | .
CC(C)(C)c1ccc(S(=O)(=O)c2cc3cc(F)cc(F)c3oc2=O)cc1 | / | .
COc1ccc(CNC(=O)Cc2csc(Nc3ccccc3)n2)cc1 | . | .
O=C(Nc1nnc(Cc2ccc(Cl)s2)o1)c1ccco1 | . | /
Cc1ccccc1Cn1cc(C(=O)Nc2cccc([N+](=O)[O-])c2)ccc1=O | . | .
O=C(NCC1CCN(C(=O)c2cc3ccccc3o2)CC1)c1ccc2nsnc2c1 | . | +
CCC(CO)NC(=O)C(=O)NCc1ccc(F)cc1 (configuration not stated) | / | .
Cc1ccsc1C(O)CNC(=O)C(c1ccccc1)c1ccccc1 (configuration not stated) | . | +
COc1c2c(cc3c1C(CC(=O)c1ccccc1)N(C)CC3)OCO2 (configuration not stated) | / | +
O=C(NCC(=O)N1CCOC(c2ccccc2)C1)C(=O)NCc1ccccc1 (configuration not stated) | . | /
Cc1ccc(Cl)c2sc(N(CCN(C)C)C(=O)c3ccn(C)n3)nc12 | . | .
COc1ccc(CNC(=O)NCC2(c3cccs3)CCOCC2)cc1OC | . | .
Cc1ccc(S(=O)(=O)NCc2cccnc2)c(C)c1N(C)S(=O)(=O)c1ccc(Cl)cc1 | . | +
CC(=O)Nc1ccc(S(=O)(=O)Nc2ccc3c(c2)N(C(=O)C2CCCC2)CC3)c(C)c1 | . | .
CN(C)C(CNC(=O)C1CCCCC1)c1cccs1 (configuration not stated) | . | .
CSc1ccccc1C(=O)NCCS(=O)(=O)N1CCN(CCc2ccccc2)CC1 | . | .
COC(=O)c1sccc1S(=O)(=O)N(CC(=O)Nc1ccccc1OC)c1ccc(Cl)cc1 | / | +
SMILES | GIRK2 act | AMPAR-TARP mod
COc1ccc(S(=O)(=O)Nc2nc(CCC(=O)Nc3ccc4c(c3)OCCO4)cs2)cc1 | . | .
CCCCCCCCn1c(C)c(C)n2c3c(=O)n(C)c(=O)n(C)c3nc12 | . | .
C=CCn1c(SCC(=O)NCc2ccco2)nc2scc(-c3ccccc3Cl)c2c1=O | . | +
CN(CCCC(N)=O)S(=O)(=O)c1ccc2c(c1)C(=O)c1ccccc1C2=O | / | +
COc1ccc2sc(N(Cc3ccncc3)C(=O)c3ccccc3S(C)(=O)=O)nc2c1 | . | .
O=C(Cc1cccc2ccccc12)N1CCC(c2cccs2)CC1 | . | .
O=C(CSc1nc(=O)n(CC2CCCO2)c2c1CCCC2)Nc1ccc(F)cc1F (configuration not stated) | . | +
CC(C)S(=O)(=O)c1ccc(C(=O)Nc2nc(-c3ccc(Cl)s3)cs2)cc1 | / | .
COc1cccc(CNC(=O)Cn2cc(-c3nc(-c4ccccc4C)no3)c(=O)c3ccc(C)nc32)c1 | . | .
C=CCN1CC(c2nc3ccccc3n2CC(O)COc2c(C)cccc2C)CC1=O (configuration not stated) | . | +
Cc1ccc(C)c(S(=O)(=O)N2CCN(c3ccc4nnc(-c5ccco5)n4n3)CC2)c1 | . | .
CCOc1nn(CC)cc1-c1nnc(SCC(=O)NC)n1CC | . | .
Cc1cc(C)nc(SCc2c(C(=O)NCC(C)C)nnn2-c2ccccc2)n1 | . | .
CCCc1cc(=O)[nH]c(-n2nc(-c3ccco3)cc2NC(=O)c2cc(C3CC3)on2)n1 | . | .
CCS(=O)(=O)N1CCCc2cc(NC(=O)Nc3ccc(OC)cc3)ccc21 | . | .
C=CCN1CC(c2nc3ccccc3n2Cc2ccccc2C)CC1=O (configuration not stated) | / | .
COc1ccc(CCNC(=O)Nc2ccc3c(c2)N(C(=O)c2ccccc2)CCC3)cc1 | . | /
O=C(Nc1nnc(-c2cccs2)o1)c1cc(Cl)ccc1Cl | / | .
O=C(Nc1ccc2c(c1)CN(C(=O)c1ccccc1)CC2)C1CC(=O)N(c2ccc(F)cc2)C1 (configuration not stated) | . | .
O=C(c1cccc([N+](=O)[O-])c1)N(CCN1CCOCC1)c1nc2ccc(F)cc2s1 | / | .
COc1ccc(-n2nnc(C(=O)Nc3ncc(Cc4ccccc4)s3)c2C)cc1 | . | .
COC(=O)c1ccsc1NC(=O)CC1Nc2cc(C)c(C)cc2NC1=O (configuration not stated) | . | +
O=[N+]([O-])c1ccccc1S(=O)(=O)NCC1COC2(CCCCC2)O1 (configuration not stated) | . | .
c1coc(CNc2nc(N3CCCCC3)nc3ccccc23)c1 | / | +
O=C(Nc1cccc(C(F)(F)F)c1)C(=O)Nc1ccc2c(c1)OCCO2 | / | .
SMILES | GIRK2 act | AMPAR-TARP mod
Cc1cccc(-n2nnnc2SC(C)C(=O)Nc2cc(C)on2)c1 (configuration not stated) | / | .
Cc1nc2ccc3nc(NC(=O)c4ccn(C(C)C)n4)sc3c2s1 | . | .
Cc1ccc(C)c(S(=O)(=O)N2CCCN(CCn3cccn3)CC2)c1 | . | .
c1csc(-c2cc(-c3nc(-c4ccc5c(c4)OCO5)no3)n[nH]2)c1 | . | .
Cc1ccc(NC(=O)C(=O)NCC2CCN(C(=O)c3snnc3C)CC2)cc1F | . | .
CN1CCN(c2nc3c(c(=O)[nH]c(=O)n3C)n2CC(=O)c2ccc([N+](=O)[O-])cc2)CC1 | / | +
O=C(/C=C/c1ccccc1)Nc1ccc2c(c1)N(C(=O)c1ccccc1)CCC2 | . | +
COCCCNC(=O)c1nn(-c2ccc(F)cc2)cc1OC | . | .
Cc1cccn2c(=O)c(/C=N/O)c(NCCO)nc12 | / | .
COc1ccc(OCC(=O)Nc2ccc3c(c2)N(S(=O)(=O)c2ccccc2)CCC3)cc1 | / | .
COc1cc([N+](=O)[O-])cc2sc(NC(=O)c3ccno3)nc12 | . | +
COc1cccc2sc(N(Cc3ccccn3)C(=O)c3cc(C)nn3C)nc12 | . | .
CCCN(CCC)S(=O)(=O)c1ccc(C(=O)Nc2ccccc2OC)cc1 | / | +
COc1ccc(OC)c(-c2ccc(=O)n(Cc3ccc([N+](=O)[O-])cc3)n2)c1 | . | +
COc1cccc(NC(=O)C(C)Sc2nnnn2-c2ccc(C)cc2)c1 (configuration not stated) | / | .
CC(C)C(=O)Nc1ccc(SCC(=O)NCc2ccc3c(c2)OCO3)nn1 | . | .
COc1cn(-c2ccc(F)cc2)nc1C(=O)NCCCn1ccnc1 | . | +
COc1ccc(-c2nnc3ccc(OCCNC(=O)c4ccccc4)nn23)cc1OC | . | .
CCc1ccc(S(=O)(=O)NCC2COC3(CCCCC3)O2)s1 (configuration not stated) | . | .
O=C(/C=C/c1cccs1)NCC1CCN(Cc2ccsc2)CC1 | . | +
COc1cccc2sc(NC(=O)c3ccc(S(=O)(=O)N(C)C4CCCC4)cc3)nc12 | . | +
